Data: the supplement of paper PMC6279402
Counter-ions that a name gives are not always drawn. ± gives the standard deviation of the averaged measurements.

Tested on: A549
Test: relative viability (normalised to negative control = 1, bortezomib = 0) (fraction); higher = less cytotoxic
Conditions: inflammatory serum-free RHB-A with cytokines + LPS, 5 d + 24 h CellTiter-Blue
Procedure: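 A549 KRAS-mutant NSCLC cells, pre-treated 5 µM GSK126 or vehicle (DMSO), were seeded at 250 cells/well in 384-well plates in serum-free RHB-A medium with inflammatory cytokines/LPS and treated with Selleck kinase inhibitor and NCI oncology compounds at 30 or 300 nM in triplicate, refreshed at 48 h. Viability was read by CellTiter-Blue after 5 d plus 24 h and normalised per plate with cellHTS2 (mean of bortezomib positive control = 0, mean of negative control = 1).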

[1] = compound 30 nM, GSK126 pretreatment: 5 uM GSK126
[2] = compound 30 nM, GSK126 pretreatment: none (vehicle)
[3] = compound 300 nM, GSK126 pretreatment: 5 uM GSK126
[4] = compound 300 nM, GSK126 pretreatment: none (vehicle)

| SMILES | relative viability [1] | relative viability [2] | relative viability [3] | relative viability [4] |
| --- | --- | --- | --- | --- |
| COc1ncc(-c2ccc3nccc(-c4ccnnc4)c3c2)cc1NS(=O)(=O)c1ccc(F)cc1F | 0.0446 ± 0.01 | 0.0459 ± 0.0045 | 0.00279 ± 0.0028 | 0.00434 ± 0.0032 |
| COC(=O)Nc1ccc(-c2nc(N3CCOCC3)c3cnn(C4CCN(C(=O)OC)CC4)c3n2)cc1 | 0.691 ± 0.035 | 0.715 ± 0.019 | 0.489 ± 0.036 | 0.588 ± 0.04 |
| Nc1ccn([C@@H]2O[C@H](CO)[C@@H](O)C2(F)F)c(=O)n1 [Gemcitabine hydrochloride; Gemcitabine HCl] | 0.396 ± 0.12 | 0.264 ± 0.087 | 0.39 ± 0.093 | 0.19 ± 0.087 |
| Cn1cnc2c(F)c(Nc3ccc(Br)cc3Cl)c(C(=O)NOCCO)cc21 [AZD6244(Selumetinib)] | 0.401 ± 0.0087 | 0.592 ± 0.045 | 0.203 ± 0.028 | 0.34 ± 0.022 |
| Nc1nc2[nH]cc(CCc3ccc(C(=O)N[C@@H](CCC(=O)O)C(=O)O)cc3)c2c(=O)[nH]1 [Pemetrexed; Pemetrexed Disodium] | 0.89 ± 0.07 | 0.88 ± 0.078 | 0.829 ± 0.1 | 0.879 ± 0.095 |
| Cc1ccc(NC(=O)c2ccc(CN3CCN(C)CC3)cc2)cc1Nc1nc(-c2cccnc2)cs1 [Masitinib(AB1010)] | 0.802 ± 0.1 | 0.761 ± 0.1 | 0.841 ± 0.11 | 0.979 ± 0.091 |
| Oc1ncnc2[nH]ncc12 [Allopurinol] | 0.988 ± 0.076 | 0.996 ± 0.03 | 0.952 ± 0.11 | 0.974 ± 0.066 |
| COc1ccc(-c2ccc3c(N4CCOC[C@@H]4C)nc(N4CCOC[C@@H]4C)nc3n2)cc1CO | 0.392 ± 0.011 | 0.396 ± 0.016 | 0.191 ± 0.054 | 0.197 ± 0.015 |
| CNC(=O)CN1CCC(Oc2cc3c(Nc4cccc(Cl)c4F)ncnc3cc2OC)CC1 | 0.536 ± 0.14 | 0.525 ± 0.058 | 0.346 ± 0.075 | 0.375 ± 0.024 |
| O=C(NOCC(O)CO)c1cc(Br)c(F)c(F)c1Nc1ccc(I)cc1F (stereo not given) | 0.407 ± 0.025 | 0.492 ± 0.087 | 0.193 ± 0.019 | 0.276 ± 0.0045 |
